Screening results as filed in PubChem BioAssay.
An excerpt weighted towards active compounds, which were near 6.1% of everything screened.
Cdc25B inh – inhibitors of Cdc25B phosphatase catalytic domain, primary screen, biochemical, OMFP fluorescence. 65,000 compounds, 0.1% hits. M-phase inducer phosphatase 2 (Homo sapiens), P30305. recombinant Cdc25B, OMFP fluorescence Ex485/Em525. inhibition, %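 (compounds tested at 10 µM final in the well)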; in the data active = inhibition above about 50%
M1 ag – M1 muscarinic receptor agonists, primary screen, CHO-M1 cells, Fluo-4 calcium, agonist mode | Fluo-4 calcium fluorescence; stronger effect = higher value | B-score at 10 µM | 64,000 compounds, 3% hits;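 active = fluorescence rise, raw or as B-score row- and column-corrected plate score, outside the 99.7% band of its plate's samples, either direction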
MKP-1 inh – MKP-1 phosphatase inhibitors, primary screen, biochemical, in vitro | Dual specificity protein phosphatase 1 (Homo sapiens), P28562 | AID 374, 2006 | inhibition, %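 (compounds tested at a single concentration somewhere between 10 and 100 µM)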 | recombinant MKP-1, OMFP hydrolysis fluorescence | 65,000 compounds, 0.15% hits;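 active = inhibition above about 50%, limit read from the data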;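 also: 0% = DMSO max control wells and 100% = wells with enzyme stopped by NaOH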
Target sequence (P28562 whole entry, looked up): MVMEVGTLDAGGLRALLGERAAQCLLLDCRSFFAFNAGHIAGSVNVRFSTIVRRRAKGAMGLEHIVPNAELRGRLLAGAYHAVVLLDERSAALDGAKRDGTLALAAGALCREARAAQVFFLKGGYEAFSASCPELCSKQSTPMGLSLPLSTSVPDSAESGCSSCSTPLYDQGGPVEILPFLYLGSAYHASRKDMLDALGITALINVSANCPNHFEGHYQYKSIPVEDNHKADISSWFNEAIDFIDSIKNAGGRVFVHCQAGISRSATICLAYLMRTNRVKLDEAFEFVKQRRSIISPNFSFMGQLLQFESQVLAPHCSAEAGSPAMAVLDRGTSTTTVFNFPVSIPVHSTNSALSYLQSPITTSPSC
M1 antag – antagonists of rat M1 muscarinic receptor; Muscarinic acetylcholine receptor M1 (Rattus norvegicus), P08482; CHO-M1 cells, Fluo-4 calcium, ACh EC80 antagonist mode; stronger effect = lower value; B-score at 10 µM; 64,000 compounds, 3.4% hits;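 active = calcium fluorescence response, raw or row-and-column corrected B-score, differing from the plate sample mean either way at a set confidence level, mostly lower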
Hsp90 inh – tumor Hsp90 inhibitors, primary screen, cell lysate, fluorescence polarization, NCI-N417 lysate; Heat shock protein HSP 90-alpha (Homo sapiens), P07900; Cy3B-geldanamycin FP displacement; inhibition, % at 30 µM; 64,000 compounds, 0.35% hits; AID 429, 2006;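 active = inhibition above 50%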;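 also: 0% = tracer plus lysate wells and 100% = tracer alone without lysate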
MMP13 inh – human MMP13 inhibitors, primary screen, biochemical, FRET peptide cleavage. AID 570, 2006. inhibition, % at 4 µM. 65,000 compounds, 0.07% hits. Collagenase 3 (Homo sapiens), P45452. MMP-13 fTHP FRET cleavage, Mca fluorescence;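 active = inhibition above the mean of compound-free control plate wells plus 3 SD, cut at about 14% in these data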;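 also: 0% = DMSO wells and 100% = wells with reference MMP-13 inhibitor after basal subtraction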
M1 antag conf – rat M1 muscarinic receptor antagonists, confirmation, CHO cells, Fluo-4 calcium, duplicate; shares compounds with M1 antag; 1,700 compounds, 43% hits; calcium response (max-min fluorescence) at 10 µM; ACh EC80 antagonism; stronger effect = lower value;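 active = calcium response below the same-plate mean of wells given acetylcholine alone at its 80%-effect dose, minus 3 SD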;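 also: raw fluorescence intensity difference in arbitrary instrument units and not normalized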
mGluR4 antag – human mGluR4 response to M1 antagonist hits, M1 allosteric modulator project, cell-based, antagonist mode, secondary assay 1. CHO-mGluR4 calcium flux, Fluo-4 fluorescence, glutamate EC80; stronger effect = lower value. shares compounds with M1 antag. 1,700 compounds, 0.9% hits. fluorescence response (max-min) at 10 µM;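 active = fluorescence response below the plate's average for near-maximal glutamate wells, less 3 SD of those wells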;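 also: raw unnormalized fluorescence span taken in the window right after glutamate addition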
Active calls of the source: *; i = inactive; / = no result shown.

SMILES | Cdc25B inh | M1 ag | MKP-1 inh | M1 antag | Hsp90 inh | MMP13 inh | M1 antag conf | mGluR4 antag
CCOC(=O)c1ccc(NC(=O)CSc2nccn2C)cc1 | -17 | -0.23 | 1 | -3.3* | -1 | 4 | 623 | 229
Cn1c(N2CCN(c3ccccn3)CC2)nc2c1c(=O)n(Cc1ccc(Cl)cc1)c(=O)n2C | -28 | 0.71 | 5 | -2.2* | -2 | 2 | 619 | 250
COc1ccc(C2C(C(=O)Nc3cccnc3)=C(C)Nc3nc(-c4cccs4)nn32)cc1OC (configuration not stated) | -25 | -0.55 | 5 | -0.2 | -1 | 8 | / | /
O=C(COC(=O)CCNS(=O)(=O)c1ccc(Cl)cc1)NCc1ccco1 | 1 | 1.4 | 29 | -2.8* | -2 | 0 | 612 | 240
C=CCN(C(=O)CNC(=O)c1ccco1)C(C(=O)NC1CCCCC1)c1ccc(OC)cc1OC (configuration not stated) | 9 | 1.4 | 5 | 0.7 | -3 | 2 | / | /
COc1cc(NCCN(CC(C)C)CC(C)C)c2ncccc2c1 | / | / | / | / | 22 | / | / | /
COc1ccc(CCNC(=O)CSc2nnc(-c3ccc(F)cc3)o2)cc1OC | 0 | 0.84 | -1 | -0.0069 | 0 | 1 | / | /
CCOC(=O)c1cc2ccc(OC(=O)c3ccco3)cc2oc1=O | -4 | -0.075 | 21 | 0.079 | 0 | i | / | /
CCOc1ccccc1CN1C(=O)NC(C)(c2ccccc2)C1=O (configuration not stated) | -3 | -0.31 | 3 | 0.065 | -1 | 6 | / | /
O=C1C2CC=C(Cl)CC2C(=O)N1CN(Cc1ccco1)CN1C(=O)C2CC=C(Cl)CC2C1=O (configuration not stated) | 2 | -0.34 | 34 | 0.95 | -2 | 3 | / | /
CC(CN1CCCCC1)OC(=O)c1cc2ccccc2o1 (configuration not stated) | -5 | -1.1 | 17 | -4.7* | -12 | 2 | 296* | 252
COc1ccccc1NS(=O)(=O)c1ccc(C)c(C(=O)NCC2CCCO2)c1 (configuration not stated) | -12 | 0.29 | 3 | -0.71 | -1 | -6 | / | /
CCOC(=O)C1=C(C)OC(N)=C(C#N)C1c1cc2c(cc1Br)OCO2 (configuration not stated) | 2 | -0.73 | 17 | -1.9* | 1 | -1 | 417* | 208
CCOc1cc(N2CCOCC2)c(OCC)cc1NC(=O)c1cc(-c2ccco2)nc2ccccc12 | -8 | 1.6 | 37 | -0.18 | / | -1 | / | /
O=C(Cn1cnc2ccccc2c1=O)NC1CCCc2ccccc21 (configuration not stated) | 2 | -1.2 | 2 | 1.4 | -6 | 0 | / | /
Cn1c(=O)[nH]c(=O)c2c1nc(SCCN1CCCCC1)n2CCCc1ccccc1 | -12 | 0.43 | -37 | -3.8* | -3 | -2 | 428 | 187
CCn1nc(NC(=O)c2ccccn2)c2cc3cc(C)ccc3nc21 | -5 | -0.0062 | -6 | 1 | -2 | -66 | / | /
Cc1cccc(N2CCN(C(=O)Cn3ccc4ccccc4c3=O)CC2)c1C | -9 | -1.1 | 6 | -0.029 | -6 | 1 | / | /
O=C(Cc1ccc(Cl)cc1)Nc1ccccc1CO | 5 | 0 | 5 | -2.5* | / | -3 | 613 | 236
CCOC(=O)N1CCN(c2c(NCCCN(CC)Cc3ccccc3)c(=O)c2=O)CC1 | -14 | -0.085 | -2 | 1.2 | 0 | 2 | / | /
CCn1c(=NC(=O)c2ccc(S(=O)(=O)N3CCOCC3)cc2)sc2cccc(OC)c21 | -8 | 1.1 | 8 | -1.8* | -4 | 0 | 588 | 237
O=C(Nc1nc(-c2ccc(S(=O)(=O)N3CCCC3)cc2)cs1)C1COc2ccccc2O1 (configuration not stated) | -2 | -1.9 | 3 | -8.7* | -6 | 2 | 559 | 206
O=C(NCCN1CCOCC1)C1CCN(c2nc3ccccc3o2)CC1 | -4 | 0.17 | 0 | -2.2* | 0 | -53 | 458* | 244
O=C(Nc1ccccc1)N1CCN(Cc2ccc3c(c2)OCO3)CC1 | -3 | 0.017 | 0 | -0.0078 | -3 | 5 | / | /
Cc1ccc(Cn2c(SCCN3CCCCC3)nc3c2c(=O)[nH]c(=O)n3C)cc1 | -1 | 0.015 | 5 | -1.9* | -2 | -4 | 457* | 232
SMILES | Cdc25B inh | M1 ag | MKP-1 inh | M1 antag | Hsp90 inh | MMP13 inh | M1 antag conf | mGluR4 antag
CCOc1ccc2nc(N3CCC(C(=O)N4CCN(c5ccccn5)CC4)CC3)sc2c1 | -19 | 0.87 | 9 | -2.4* | 1 | -6 | 411 | 198
CCCOc1ccc(-c2nnc(-c3ccncc3)o2)cc1 | -16 | -0.86 | 31 | -2* | -6 | -56 | 533 | 207
N#CC1=C(N)Oc2cc(N)ccc2C1C1CCCCC1 (configuration not stated) | -8 | -0.31 | 22 | 0.31 | -5 | -20 | / | /
COc1cc(-c2cc(C(=O)N3CCN(c4ccccn4)CC3)c3ccccc3n2)cc(OC)c1OC | -22 | 4.5 | 36 | -3.8* | -2 | -3 | 697 | 213
CCOC(=O)c1ccccc1NC(=O)Nc1ccc(OC)c(OC)c1 | -1 | -0.026 | -2 | 0.072 | 1 | -3 | / | /
c1ccc2c(c1)oc1c(N3CCN(Cc4ccc5c(c4)OCO5)CC3)ncnc12 | -16 | 0.78 | 25 | -2.5 | 0 | 1 | / | /
CC1(C)CC(=O)c2cnc(N3CCc4ccccc4C3)nc2C1 | 5 | 0.65 | -14 | 1.2 | -5 | 0 | / | /
C(=N\n1cnnc1)/c1cccc2ccccc12 | 3 | -0.024 | -19 | -0.21 | -5 | -4 | / | /
COc1ccc(C(=O)N2CCCC(c3nc(-c4ccc(OC)c(OC)c4)no3)C2)c(OC)c1 (configuration not stated) | 0 | -0.35 | 10 | -0.07 | -2 | 3 | / | /
C=CCn1c(NCc2ccc3c(c2)OCO3)nc2ccccc21 | -7 | -0.49 | 0 | 0.093 | -4 | -2 | / | /
COc1ccc(CN2C(=O)CCC2(C)C(=O)NC2CCCCCC2)cc1 (configuration not stated) | -8 | 0.49 | 27 | 0.15 | -5 | 1 | / | /
Cc1cccn2c(=O)c3cc(C(=O)NCc4cccnc4)c(=N)n(C(C)C)c3nc12 | -9 | -1.2 | 2 | -2.5* | 0 | i | 579 | 259
Cc1ccccc1-n1nnnc1SCc1csc(-c2ccccc2)n1 | -3 | -0.97 | 19 | 0.24 | -9 | -5 | / | /
CC(NC(=O)c1cccc(F)c1)C(c1cccs1)N1CCN(C)CC1 (configuration not stated) | -15 | -0.26 | 9 | -0.057 | -5 | 2 | / | /
